From PubChem
An excerpt weighted towards active compounds, which were near 2.8% of everything screened.
Shn3 3UTR inh: reduction of Shn3 3'UTR firefly luciferase signal, primary screen, Schnurri-3 inhibitor project, cell-based, Clone20 osteoblasts, set 2 | Clone20 osteoblast Shn3 3'UTR firefly luciferase, 24 h | inhibition, % at 12.5 µM | 360,000 tested, 0.52% active | AID 588674, 2011;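 active = mean inhibition of at least 75% with every replicate also reaching 75%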;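 also: 0% = median of neutral control wells and 100% = pilot-screen positive control compound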
MITF TRPM1 inh: inhibitors of MITF-dependent TRPM1 promoter reporter, primary screen, cell-based, SK-MEL-5, single point, luciferase; 330,000 tested, 0.83% active; SK-MEL-5 TRPM1 promoter luciferase, 24 h; AID 488899, 2010; inhibition, % at 12.5 µM;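 active = mean inhibition across replicates of 60% or more, whatever share of single replicates reaches that level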
CF NFkB inh: inhibitors of PAF-induced NF-kB signaling, primary screen, cell-based, GFP fluorescence, uHTS; KKLEB NF-kB-GFP reporter, GFP fluorescence overnight; inhibition, % at 5 µM; 360,000 tested, 0.86% active; AID 588850, 2011;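 active = at least 50% inhibition at 5 µM, scaled per plate between neutral and stimulator controls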;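 also: PAF is a Pseudomonas aeruginosa culture filtrate used as stimulus; plate controls were PAF-stimulated DMSO wells for no effect and unstimulated DMSO wells for full effect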
KKLEB cytotox: cytotoxicity in KKLEB CF airway cells, primary screen, cytotoxicity control for CF NF-kB inhibitor project, cell-based, uHTS, fluorescence assay plates. KKLEB CF airway cells viability, ATPlite luminescence, overnight; active compounds read low; cells stimulated with P. aeruginosa culture filtrate. activity change (cytotoxicity), % at 5 µM. 360,000 tested, 0.36% active;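 active = corrected activity change at or below -50% at 5 µM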
Peg3 promoter: Peg3 promoter-driven luciferase inhibitors, primary screen, cell-based, HeLa, luciferase luminescence; HeLa PEG-Prom luciferase reporter, overnight; AID 588405, 2011; inhibition, % at 20 µM; 360,000 tested, 1.7% active;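 active = inhibition of at least 50% at 20 µM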
HIF-2a inh: HIF-2a reporter inhibitors, primary screen, luminescence, 786-0 RCC cells; inhibition, % at 18.8 µM; 786-0 RCC cells HIF-2a reporter, luciferase luminescence, overnight; 360,000 tested, 0.72% active;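 active = inhibition of the luminescence signal of 40% or more relative to plate controls, in a single-dose primary screen at 18.75 µM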
Mdm2-MdmX confirm: retested Mdm2-MdmX interaction blockers, confirmation, cell-based, luminescence, single concentration, set 2 | SaOS-2 split-luciferase Mdm2/MdmX complementation | shares compounds with HIF-2a inh | 740 tested, 99% active | inhibition, % at 8 µM;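 active = mean inhibition of the luminescence signal across two replicates at or above 26 percent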
Target sequence (O15151 whole entry, looked up): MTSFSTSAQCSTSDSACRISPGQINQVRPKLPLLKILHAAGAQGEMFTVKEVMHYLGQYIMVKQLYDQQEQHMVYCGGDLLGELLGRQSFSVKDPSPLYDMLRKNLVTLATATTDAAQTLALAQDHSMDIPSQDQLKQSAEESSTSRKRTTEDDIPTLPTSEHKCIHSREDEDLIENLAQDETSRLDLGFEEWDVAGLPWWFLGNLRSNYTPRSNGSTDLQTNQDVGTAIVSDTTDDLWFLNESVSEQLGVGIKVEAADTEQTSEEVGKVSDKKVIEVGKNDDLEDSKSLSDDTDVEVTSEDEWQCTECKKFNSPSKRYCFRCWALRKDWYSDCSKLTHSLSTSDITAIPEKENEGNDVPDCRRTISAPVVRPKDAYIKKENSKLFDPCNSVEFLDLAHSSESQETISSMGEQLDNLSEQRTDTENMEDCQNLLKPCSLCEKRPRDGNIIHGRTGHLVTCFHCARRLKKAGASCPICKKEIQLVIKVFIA
Target sequence (Q00987 whole entry, looked up): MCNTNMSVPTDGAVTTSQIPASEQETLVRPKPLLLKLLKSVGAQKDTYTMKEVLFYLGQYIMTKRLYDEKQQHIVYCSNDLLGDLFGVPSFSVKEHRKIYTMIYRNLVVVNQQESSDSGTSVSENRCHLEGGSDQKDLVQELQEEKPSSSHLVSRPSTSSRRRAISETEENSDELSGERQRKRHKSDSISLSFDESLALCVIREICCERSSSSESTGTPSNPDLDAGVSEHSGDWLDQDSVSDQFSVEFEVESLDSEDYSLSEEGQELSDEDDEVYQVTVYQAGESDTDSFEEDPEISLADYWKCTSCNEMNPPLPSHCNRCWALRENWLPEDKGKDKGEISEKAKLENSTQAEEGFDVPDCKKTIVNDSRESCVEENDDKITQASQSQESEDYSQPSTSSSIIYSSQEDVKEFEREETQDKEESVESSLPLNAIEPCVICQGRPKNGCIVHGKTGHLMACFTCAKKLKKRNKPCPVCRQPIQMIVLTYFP
HIF-2a inh conf: HIF-2a reporter inhibitor retest, confirmation, luminescence, 786-0 RCC cells. HIF-2a luciferase reporter luminescence, overnight. shares compounds with HIF-2a inh. inhibition, % at 18.8 µM. 1,800 tested, 56% active;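 active = mean inhibition across four replicates of at least 40 percent at the single tested concentration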
HIF-1a cs: HIF-1a luciferase reporter signal reduction – MiaPaCa-2 cells, single concentration, counter-screen for HIF-2a inhibitor project, confirmation | shares compounds with HIF-2a inh | AID 651589, 2012 | 1,800 tested, 72% active | inhibition, % at 18.8 µM | MiaPaCa-2 HIF-1a luciferase reporter, desferoxamine, overnight;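 active = mean inhibition of the reporter signal across four replicates at the single tested dose of 50% or more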
Active calls of the source: *; . = no result given.

SMILES	Shn3 3UTR inh	MITF TRPM1 inh	CF NFkB inh	KKLEB cytotox	Peg3 promoter	HIF-2a inh	HIF-2a inh conf	HIF-1a cs	others
COc1ccc(-c2cc(C(F)(F)F)nc(N3CCN(Cc4ccccc4)CC3)n2)cc1OC	16.0	5.7	4.4	-7.5	5.4	16.0	.	.
N#CC1=C(c2ccccc2)/C(=C/c2ccccc2)OC1=O	95.2*	92.2*	41.6	-6.7	104.3*	89.5*	4.5	106.1*
Cc1nnc(NC(=O)c2nc(S(=O)(=O)Cc3ccccc3)ncc2Cl)s1	91.5*	34.6	82.7*	-30.8	110.5*	64.3*	8.9	105.9*
Cc1ccc(NC(=O)CCC(=O)N/N=C/c2coc3ccccc3c2=O)cc1	7.8	5.1	11.4	-4.9	23.9	53.0*	-6.6	16.4
CNC[C@H](CC1CCCCC1)NC[C@H](CO)NCCc1cccc(C(F)(F)F)c1	0.5	57.4	30.7	-19.2	100.7*	1.9	.	.	Mdm2-MdmX confirm=103.2*
O=C(Nc1ccc(-c2nc3cccnc3s2)cc1)C1CCCO1 (stereo not drawn)	83.5	.	26.6	-18.4	49.6	58.5*	69.2*	44.9
COC(=O)N/N=C/c1ccc([N+](=O)[O-])s1	6.6	22.7	-28.1	1.4	-5.1	3.7	.	.
Cc1ccc(C)c(C(=O)Cn2ncc(Cl)c(Cl)c2=O)c1	65.5	74.6*	30.7	-13.4	108.9*	86.3*	13.3	104.3*
COCCN1Cc2cc3cc(C)ccc3nc2SC1=Nc1cccc(OC)c1	-36.0	-5.5	1.7	-2.1	-12.8	-22.9	.	.
CC(=O)Nc1ccc(NC(=O)c2ccc(-c3ccnn3C)c3ccoc23)cc1	19.5	.	4.8	-2.7	-80.0	61.0*	85.5*	34.1
Cn1c(=O)[nH]c(=O)c2c1[nH]c(=S)n2Cc1ccc(Cl)cc1	12.8	.	5.1	9.4	26.5	0.8	.	.
CCOC(=O)Cc1ccc(NC(=O)c2ccc(C(C)(C)C)cc2)cc1	76.9	5.8	7.8	-10.2	-44.8	90.3*	97.1*	76.6*
COc1cc(/C=C/C(=O)c2ccc3c(c2)OCCO3)cc(Br)c1OCC(=O)N(C)C	91.8*	92.7*	3.6	-0.5	107.0*	93.2*	91.5*	101.8*	Mdm2-MdmX confirm=101.5*
CCOc1ccc2nc(Cl)c(C3CC(c4ccco4)=NN3S(C)(=O)=O)cc2c1 (stereo not drawn)	2.2	-3.0	1.1	-9.1	1.4	44.8*	-3.2	35.3
Cc1ccc(/C=C/C(O)=C2/C(=O)N(C)C3(C)CC2c2ccccc2O3)cc1 (stereo not drawn)	-8.3	10.5	14.7	-3.3	39.1	83.3*	37.0	96.8*
CN(C)CCNC(=O)c1coc(=O)c(Br)c1	-15.1	-2.6	-5.2	-3.1	9.8	18.6	.	.
CCCn1c(SCc2cc(=O)oc3ccc4ccccc4c23)n[nH]c1=O	3.2	18.5	-15.5	8.8	16.7	20.4	.	.
COc1cc(/C=C/[N+](=O)[O-])ccc1OC(=O)c1cc2ccccc2oc1=O	11.1	53.8	35.2	-4.0	68.6*	61.0*	34.4	38.2
N#CC1=C(N)Oc2cc(O)c(C=Nc3ccccc3)cc2C1c1ccccc1 (stereo not drawn)	-3.8	50.5	41.4	15.8	-12.4	30.7	.	.
Cc1cc(N)c2cc(NC(=O)/C=C/c3ccccc3Cl)ccc2n1	.	99.9*	18.6	-30.5	103.8*	96.3*	95.4*	107.7*	Mdm2-MdmX confirm=103.0*
COc1ccc2cc3c(N)nn(C(=O)c4ccccc4Cl)c3nc2c1	8.3	34.1	77.2*	-4.7	10.4	42.6*	20.4	94.5*	Mdm2-MdmX confirm=98.7*
COc1ccc(/C=N/Nc2cc(C)nc3ccc(Br)cc23)cc1	92.9*	98.6*	-127.1	-22.8	100.6*	45.9*	-15.4	105.6*
Clc1cccc(-c2nc(-c3ccc(-c4nn[nH]n4)cc3)no2)c1	-35.0	-39.8	-0.8	23.1	-271.2	-329.7	.	.
N#Cc1ccsc1NC(=O)COC(=O)CCCSc1nc2ccccc2s1	13.7	14.4	7.9	0.1	10.2	63.9*	69.2*	52.7*
Cc1ccc(C2(c3ccc(C)cc3)CC2C(=O)Nc2ccc([N+](=O)[O-])cc2O)cc1 (stereo not drawn)	78.0	74.0*	84.2*	-84.8*	52.8*	-18.1	.	.	Mdm2-MdmX confirm=95.5*
SMILES	Shn3 3UTR inh	MITF TRPM1 inh	CF NFkB inh	KKLEB cytotox	Peg3 promoter	HIF-2a inh	HIF-2a inh conf	HIF-1a cs	others
CC(C)N1CCc2c(sc(NC(=O)c3ccc4ccccc4c3)c2C(N)=O)C1	0.0	-51.2	-57.3	-19.2	12.8	-114.1	.	.
Cc1c(NC(=O)CN2C(=O)NC3(CCC(C)CC3)C2=O)c(=O)n(-c2ccccc2)n1C (stereo not drawn)	2.0	6.0	-10.8	18.1	21.1	15.2	.	.
O=C(c1ccccc1)c1c(-c2ccccc2)[nH]n(-c2ccccc2)c(=O)c1=O	2.0	5.0	-7.5	10.9	7.0	10.7	.	.
N#Cc1cc(C(=O)c2cc(Cl)ccc2O)cn(-c2ccccc2)c1=O	-15.5	-17.2	9.1	-6.8	13.9	4.8	.	.
CCCN(CCC)S(=O)(=O)c1ccc(C(=O)Nc2nc(-c3ccccc3)c(C(=O)OCC)s2)cc1	2.5	-2.6	10.7	-10.8	20.0	11.0	.	.
COc1ccc2c(c1)[nH]c1c(N3CCN(Cc4ccc5c(c4)OCO5)CC3)ncnc12	76.6	23.1	-2.8	-12.9	34.4	27.2	.	.
Cc1ccc(C(=O)/C=C/c2ccccc2[N+](=O)[O-])cc1	-51.9	-39.7	-26.8	-5.9	27.8	-198.3	.	.
COc1cccc(N2CCN(C(=O)c3ccc(OC)c(S(=O)(=O)NC4CC4)c3)CC2)c1	-30.2	.	-40.9	19.0	-56.3	-72.3	.	.
N=c1n(CC(=O)c2ccc(Br)cc2)c2ccccc2n1Cc1ccccc1	35.5	90.3*	-8.8	-24.0	98.8*	-9.4	.	.	Mdm2-MdmX confirm=102.0*
Cc1ccc(C(=O)N2CCN(c3ccccc3F)CC2)cc1S(=O)(=O)N1CCOCC1	13.5	-7.0	12.6	1.6	3.7	17.1	.	.
Cn1nc(C(C)(C)C)cc1C(=O)N1CCCC(c2cc(C(=O)Nc3ccccc3Cl)no2)C1 (stereo not drawn)	15.0	.	20.9	-1.6	18.8	-0.3	.	.
Cc1oc(-c2cccc(Cl)c2)nc1CSCC(=O)O	-9.7	27.3	-8.0	-0.1	15.7	42.6*	34.8	32.2
O=C(COC(=O)CCCOc1ccc(Cl)cc1Cl)NCc1ccccc1	17.2	-9.6	-23.0	5.3	-3.1	64.1*	63.1*	53.7*
